Results on eight molecules are retold here after PubChem BioAssay (NCI).

The structures appear in SMILES notation. Several values for one entry are separate records, joined by “and”; a condition that tells them apart may be missing. Identical values can stand only once. This is part of a sample that, as a whole, favours compounds with a hit. Of some 79,000 tested, about 15% had one in any assay. A structure can be active in one record and inactive in another. Activity calls are given as the source filed them. Cut-off read from the data, not from the text of the source: active = growth inhibition above about 70%; inactive = the rest.

Experiment [1] is described as follows: NCI Yeast Anticancer Drug Screen. Data for the rad50 strain (AID 155).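 Note: 0% = growth of vehicle-only cultures of the same strain.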 The settings on record: S. cerevisiae rad50 strain growth inhibition, stronger effect = higher value. Put shortly: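 Compounds were tested on a yeast strain with an engineered DNA damage repair alteration; the reported value is growth inhibition normalised to vehicle treatment.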
The nature of experiment [2]: NCI Yeast Anticancer Drug Screen. Data for the mec2-1 strain (AID 157). The settings on record: S. cerevisiae mec2-1 strain, stronger effect = higher value. The essentials:
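Mutant yeast (mec2-1) grown with compound; growth inhibition relative to vehicle control reported.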

Experiment [3] can be described thus: NCI Yeast Anticancer Drug Screen. Data for the sgs1 mgt1 strain (AID 161).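 Note: 0% = growth of cultures given vehicle only.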 The note with it: S. cerevisiae sgs1 mgt1 strain, stronger effect = higher value. The essentials: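 Compounds are added to genetically altered yeast, and growth is compared with cultures given vehicle alone to give percent inhibition.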
A short description of experiment [4]: NCI Yeast Anticancer Drug Screen. Data for the cln2 rad14 strain (AID 165).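 Note: 0% = growth equal to vehicle treated cultures.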 The note with it: S. cerevisiae cln2 rad14 strain, stronger effect = higher value. The essentials: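 Readout is yeast growth inhibition versus vehicle-treated controls, using a strain with cln2 and rad14 alterations exposed to compound.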
A short description of experiment [5]: NCI Yeast Anticancer Drug Screen. Data for the bub3 strain (AID 167). The note with it: S. cerevisiae bub3 mutant strain, stronger effect = higher value. The essentials: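 Growth of a checkpoint-deficient yeast mutant is measured after compound exposure. Values represent inhibition relative to vehicle.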
Experiment [6] can be described thus: NCI Yeast Anticancer Drug Screen. Data for the mlh1 rad18 strain (AID 175). The settings on record: S. cerevisiae mlh1 rad18 strain growth inhibition, stronger effect = higher value. Put shortly: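 Genetically defined yeast (DNA repair-deficient) exposed to compounds; growth inhibition determined relative to vehicle.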
[7] abbreviates: at 5.0 µM (retest, dose inferred, filed as 0.5).
The mark [8] stands for this setting: at 50.0 µM (retest, dose inferred, filed as 5.0).

Consider `CCCCCCCCCCCC[N+](C)(C)Cc1ccccc1`, for which the growth inhibition in experiment [1] (setting [7]) was 58% (inactive) and 95% (active); in experiment [1] (setting [8]), 99% (active) and 98% (active); in experiment [1] (at 50.0 µM), 85.7% (active) and 97.7% (active); in experiment [2] (setting [7]), 75% (active) and 93% (active); in experiment [2] (setting [8]), 100% (active) and 98% (active); in experiment [2] (at 50.0 µM), 99.8% (active) and 98.3% (active). In addition, the growth inhibition in experiment [3] (setting [7]) is 91% (active) and 99% (active); in experiment [3] (setting [8]), 100% (active) and 98% (active); in experiment [3] (at 50.0 µM) it was 98% (active) and 99.4% (active); in experiment [4] (setting [7]) it was 56% (inactive) and 88% (active); in experiment [4] (setting [8]), 99% (active) and 97% (active); in experiment [4] (at 50.0 µM), 99.4% (active) and 98% (active). For the same molecule, the growth inhibition in experiment [5] (setting [7]) was 57% (inactive) and 92% (active); in experiment [5] (setting [8]), 100% (active) and 98% (active); in experiment [5] (at 50.0 µM), 99.5% (active) and 99.3% (active); in experiment [6] (setting [7]), 81% (active) and 96% (active); in experiment [6] (setting [8]), 99% (active) and 98% (active); in experiment [6] (at 50.0 µM) it was 99.7% (active) and 98.5% (active).

Turning to `c1ccc(-c2[nH]c3ccccc3c2-c2ccccn2)cc1`, the growth inhibition in experiment [1] (setting [7]) was 3% (inactive); in experiment [1] (setting [8]), 8% (inactive); in experiment [1] (at 50.0 µM) it was 91.8% (active); in experiment [2] (setting [7]), -2% (inactive); in experiment [2] (setting [8]) it was -2% (inactive); in experiment [2] (at 50.0 µM), 99.3% (active). The growth inhibition in experiment [3] (setting [7]) was 4% (inactive); in experiment [3] (setting [8]), 23% (inactive); in experiment [3] (at 50.0 µM), 95.6% (active); in experiment [4] (setting [7]) it was 4% (inactive); in experiment [4] (setting [8]), 8% (inactive); in experiment [4] (at 50.0 µM), 99.1% (active). Also, the growth inhibition is 0% (inactive) in experiment [5] (setting [7]); 2% (inactive) in experiment [5] (setting [8]); 98.7% (active) in experiment [5] (at 50.0 µM); 5% (inactive) in experiment [6] (setting [7]); 13% (inactive) in experiment [6] (setting [8]); 98.8% (active) in experiment [6] (at 50.0 µM).

With `O=S(=O)(O)c1ccc(NN(c2c(O)ccc3ccccc23)S(=O)(=O)O)cc1`, the growth inhibition is -12% (inactive) in experiment [1] (setting [7]); 1% (inactive) in experiment [1] (setting [8]); 18.2% (inactive) in experiment [1] (at 50.0 µM); -5% (inactive) in experiment [2] (setting [7]); -11% (inactive) in experiment [2] (setting [8]); -3.1% (inactive) in experiment [2] (at 50.0 µM). Further, the growth inhibition in experiment [3] (setting [7]) is -16% (inactive); in experiment [3] (setting [8]), -12% (inactive); in experiment [3] (at 50.0 µM), -19.7% (inactive); in experiment [4] (setting [7]), -17% (inactive); in experiment [4] (setting [8]), -84% (inactive); in experiment [4] (at 50.0 µM) it was 43.9% (inactive). In addition, the growth inhibition is -9% (inactive) in experiment [5] (setting [7]); -10% (inactive) in experiment [5] (setting [8]); -29.8% (inactive) in experiment [5] (at 50.0 µM); -12% (inactive) in experiment [6] (setting [7]); -19% (inactive) in experiment [6] (setting [8]); 15.1% (inactive) in experiment [6] (at 50.0 µM).

Turning to `CN(C)c1ccc(/C=C/c2ccc3ccccc3[n+]2C)cc1`, the growth inhibition is 1% (inactive) in experiment [1] (setting [7]); 98% (active) in experiment [1] (setting [8]); 53.4% (inactive) in experiment [1] (at 50.0 µM); 3% (inactive) in experiment [2] (setting [7]); 98% (active) in experiment [2] (setting [8]); 99% (active) in experiment [2] (at 50.0 µM). In addition, the growth inhibition in experiment [3] (setting [7]) is 11% (inactive); in experiment [3] (setting [8]), 97% (active); in experiment [3] (at 50.0 µM) it was 46.2% (inactive); in experiment [4] (setting [7]), 3% (inactive); in experiment [4] (setting [8]), 98% (active); in experiment [4] (at 50.0 µM), 98% (active). Further, the growth inhibition is -9% (inactive) in experiment [5] (setting [7]); 99% (active) in experiment [5] (setting [8]); 84.2% (active) in experiment [5] (at 50.0 µM); -15% (inactive) in experiment [6] (setting [7]); 98% (active) in experiment [6] (setting [8]); 98.3% (active) in experiment [6] (at 50.0 µM).

On to `CC(C)c1ccc(C=Nc2ccc(SSc3ccc(N=Cc4ccc(C(C)C)cc4)cc3)cc2)cc1`, for which the growth inhibition in experiment [1] (setting [7]) is 44% (inactive); in experiment [1] (setting [8]), -7% (inactive); in experiment [1] (at 50.0 µM), 73.7% (active); in experiment [2] (setting [7]), 26% (inactive); in experiment [2] (setting [8]), 1% (inactive); in experiment [2] (at 50.0 µM) it was 49.4% (inactive). Further, the growth inhibition is 57% (inactive) in experiment [3] (setting [7]); -5% (inactive) in experiment [3] (setting [8]); 57.6% (inactive) in experiment [3] (at 50.0 µM); 5% (inactive) in experiment [4] (setting [7]); -13% (inactive) in experiment [4] (setting [8]); 12.2% (inactive) in experiment [4] (at 50.0 µM). In addition, the growth inhibition in experiment [5] (setting [7]) was 13% (inactive); in experiment [5] (setting [8]) it was 1% (inactive); in experiment [5] (at 50.0 µM), 66.9% (inactive); in experiment [6] (setting [7]), 25% (inactive); in experiment [6] (setting [8]), -11% (inactive); in experiment [6] (at 50.0 µM), 76.4% (active).

For `Cc1ccccc1N=Nc1ccc(N=Nc2ccc(N)nc2N)c(C)c1`, the growth inhibition is 2% (inactive) in experiment [1] (setting [7]); -23% (inactive) in experiment [1] (setting [8]); 31.2% (inactive) in experiment [1] (at 50.0 µM); -19% (inactive) in experiment [2] (setting [7]); 17% (inactive) in experiment [2] (setting [8]); 62.1% (inactive) in experiment [2] (at 50.0 µM). Besides, the growth inhibition in experiment [3] (setting [7]) was -1% (inactive); in experiment [3] (setting [8]) it was 11% (inactive); in experiment [3] (at 50.0 µM), 10.1% (inactive); in experiment [4] (setting [7]), -4% (inactive); in experiment [4] (setting [8]), -27% (inactive); in experiment [4] (at 50.0 µM), 15.3% (inactive). Moreover, the growth inhibition in experiment [5] (setting [7]) is -3% (inactive); in experiment [5] (setting [8]), 9% (inactive); in experiment [5] (at 50.0 µM) it was 82.2% (active); in experiment [6] (setting [7]), -2% (inactive); in experiment [6] (setting [8]), -29% (inactive); in experiment [6] (at 50.0 µM) it was 28.9% (inactive).

Regarding `Cc1ccc(CC(=O)c2c(C)[nH]c3ccccc23)cc1C`, the growth inhibition in experiment [1] (setting [7]) was 10% (inactive); in experiment [1] (setting [8]), 11% (inactive); in experiment [1] (at 50.0 µM) it was 95.7% (active); in experiment [2] (setting [7]), 7% (inactive); in experiment [2] (setting [8]) it was 24% (inactive); in experiment [2] (at 50.0 µM) it was 96.2% (active). The growth inhibition in experiment [3] (setting [7]) was 11% (inactive); in experiment [3] (setting [8]), 11% (inactive); in experiment [3] (at 50.0 µM), 98.5% (active); in experiment [4] (setting [7]), 40% (inactive); in experiment [4] (setting [8]), 44% (inactive); in experiment [4] (at 50.0 µM) it was 93.5% (active). For the same molecule, the growth inhibition in experiment [5] (setting [7]) was 0% (inactive); in experiment [5] (setting [8]), 4% (inactive); in experiment [5] (at 50.0 µM), 92.5% (active); in experiment [6] (setting [7]) it was 20% (inactive); in experiment [6] (setting [8]), 8% (inactive); in experiment [6] (at 50.0 µM), 97% (active).

Turning to `CCC(=O)OCOc1ccc(/C=C2\CCC(CN(C)C)C2=O)cc1` (centres undefined), the growth inhibition in experiment [1] (setting [7]) was 30% (inactive); in experiment [1] (setting [8]), 53% (inactive); in experiment [1] (at 50.0 µM), 93.3% (active); in experiment [2] (setting [7]), 23% (inactive); in experiment [2] (setting [8]), 66% (inactive); in experiment [2] (at 50.0 µM), 92.6% (active). The growth inhibition in experiment [3] (setting [7]) was 40% (inactive); in experiment [3] (setting [8]), 88% (active); in experiment [3] (at 50.0 µM), 92.5% (active); in experiment [4] (setting [7]), 29% (inactive); in experiment [4] (setting [8]) it was 34% (inactive); in experiment [4] (at 50.0 µM) it was 90.9% (active). Also, the growth inhibition is 36% (inactive) in experiment [5] (setting [7]); 98% (active) in experiment [5] (setting [8]); 84.5% (active) in experiment [5] (at 50.0 µM); 33% (inactive) in experiment [6] (setting [7]); 66% (inactive) in experiment [6] (setting [8]); 90.8% (active) in experiment [6] (at 50.0 µM).
